Hits are enriched below; roughly 27% of the tested compounds scored in any of these assays.
Cav3 T inh – inhibitors of human Cav3.2 T-type calcium channel; O95180; Cav3.2-expressing cells, Fluo-4 calcium fluorescence FDSS; active compounds read low; B-score at 10 µM; actives 4% (n = 100,000); AID 449739;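 active = single-dose well whose peak fluorescence ratio is a statistical outlier from its plate by either plate-standardised score or position-corrected B-score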
Target sequence (O95180 whole entry, looked up): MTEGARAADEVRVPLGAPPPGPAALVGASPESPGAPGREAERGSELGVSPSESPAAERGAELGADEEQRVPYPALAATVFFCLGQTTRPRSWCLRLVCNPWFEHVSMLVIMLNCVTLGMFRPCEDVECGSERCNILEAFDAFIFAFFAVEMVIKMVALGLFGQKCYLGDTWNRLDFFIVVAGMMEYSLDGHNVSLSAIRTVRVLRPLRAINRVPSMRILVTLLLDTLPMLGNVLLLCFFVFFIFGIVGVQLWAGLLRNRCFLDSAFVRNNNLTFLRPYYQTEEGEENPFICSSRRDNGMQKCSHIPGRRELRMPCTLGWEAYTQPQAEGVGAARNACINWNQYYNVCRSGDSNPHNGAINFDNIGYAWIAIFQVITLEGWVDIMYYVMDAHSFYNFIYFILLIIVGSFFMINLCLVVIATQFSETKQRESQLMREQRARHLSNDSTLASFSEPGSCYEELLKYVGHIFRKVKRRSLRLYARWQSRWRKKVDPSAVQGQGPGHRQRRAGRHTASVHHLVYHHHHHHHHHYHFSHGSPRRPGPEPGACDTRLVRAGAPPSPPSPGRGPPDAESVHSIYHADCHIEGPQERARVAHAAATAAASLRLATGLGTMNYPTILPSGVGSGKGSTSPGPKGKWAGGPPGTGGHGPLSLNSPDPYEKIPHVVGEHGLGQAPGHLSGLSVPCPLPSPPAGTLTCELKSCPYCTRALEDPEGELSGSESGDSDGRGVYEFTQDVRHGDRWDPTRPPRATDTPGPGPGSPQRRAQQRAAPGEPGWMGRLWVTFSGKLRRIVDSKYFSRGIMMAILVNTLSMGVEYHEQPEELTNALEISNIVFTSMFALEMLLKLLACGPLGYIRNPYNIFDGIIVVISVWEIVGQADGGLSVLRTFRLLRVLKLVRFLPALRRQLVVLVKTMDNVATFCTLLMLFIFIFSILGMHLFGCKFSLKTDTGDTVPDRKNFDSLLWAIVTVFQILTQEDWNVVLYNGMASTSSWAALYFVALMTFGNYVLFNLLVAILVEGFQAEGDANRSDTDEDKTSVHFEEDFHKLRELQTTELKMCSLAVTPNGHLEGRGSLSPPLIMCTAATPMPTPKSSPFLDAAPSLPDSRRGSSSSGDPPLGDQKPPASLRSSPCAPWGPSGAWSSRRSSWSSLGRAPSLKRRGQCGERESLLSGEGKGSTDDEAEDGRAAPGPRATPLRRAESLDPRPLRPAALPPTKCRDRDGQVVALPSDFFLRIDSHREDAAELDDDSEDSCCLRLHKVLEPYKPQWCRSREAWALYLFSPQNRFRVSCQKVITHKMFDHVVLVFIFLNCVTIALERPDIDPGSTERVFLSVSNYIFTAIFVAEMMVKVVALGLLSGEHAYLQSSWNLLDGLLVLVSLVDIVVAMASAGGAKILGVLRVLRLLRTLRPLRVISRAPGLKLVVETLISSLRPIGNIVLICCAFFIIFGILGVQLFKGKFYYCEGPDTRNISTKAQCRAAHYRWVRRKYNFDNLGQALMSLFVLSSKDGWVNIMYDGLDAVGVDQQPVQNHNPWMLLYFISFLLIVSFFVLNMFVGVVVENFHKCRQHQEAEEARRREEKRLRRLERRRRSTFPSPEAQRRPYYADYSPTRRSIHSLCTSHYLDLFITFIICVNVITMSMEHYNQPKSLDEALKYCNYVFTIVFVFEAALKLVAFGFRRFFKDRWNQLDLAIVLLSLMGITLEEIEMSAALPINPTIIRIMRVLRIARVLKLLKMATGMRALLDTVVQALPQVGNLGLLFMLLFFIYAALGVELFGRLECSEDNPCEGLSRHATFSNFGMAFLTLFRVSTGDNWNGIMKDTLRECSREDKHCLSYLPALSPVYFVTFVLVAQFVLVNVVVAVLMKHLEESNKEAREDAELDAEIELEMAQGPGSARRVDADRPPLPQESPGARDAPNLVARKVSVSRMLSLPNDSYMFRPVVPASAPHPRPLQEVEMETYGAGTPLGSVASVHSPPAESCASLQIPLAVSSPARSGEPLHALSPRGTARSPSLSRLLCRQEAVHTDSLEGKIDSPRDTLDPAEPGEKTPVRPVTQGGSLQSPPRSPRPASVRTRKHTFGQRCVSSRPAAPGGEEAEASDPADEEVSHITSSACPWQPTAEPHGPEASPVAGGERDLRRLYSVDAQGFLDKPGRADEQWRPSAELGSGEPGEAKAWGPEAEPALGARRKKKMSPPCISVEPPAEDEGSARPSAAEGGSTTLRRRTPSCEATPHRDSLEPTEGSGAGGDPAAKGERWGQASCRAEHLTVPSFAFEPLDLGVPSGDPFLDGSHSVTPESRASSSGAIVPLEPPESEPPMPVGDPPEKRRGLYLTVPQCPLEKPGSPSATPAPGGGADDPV
CYP2C19 inhib – human CYP2C19 inhibition. P33261. CYP2C19 Supersomes, luciferin-H EGE luminescence, 30 min. inhibition, % at 5 µM. actives 21% (n = 96,000). AID 778;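 active = CYP2C19 inhibition above a set limit at 5 µM in the primary screen, cut at about 50% in these data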
CYP2C9 inh – human CYP2C9 inhibition | P11712 | CYP2C9 Supersomes, luciferin-H conversion, luminescence | inhibition, % at 5 µM | actives 20% (n = 96,000) | AID 777;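 active = blocking of liver enzyme CYP2C9 beyond about 50% at 5 µM, limit read from the data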
CYP2C9 act – increases human cytochrome P450 2C9 activity; P11712; actives 1.4% (n = 96,000); recombinant CYP2C9, luciferin-H conversion, luminescence; active compounds read high; factor 1 = untreated enzyme, 0 = blocked; activation factor at 5 µM; AID 1024;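 active = activation factor of 2 or more for CYP2C9 at a 5 µM dose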
CYP2C19 activ – cytochrome P450 2C19 (human) activation | P33261 | recombinant CYP2C19, luciferin-H EGE luminescence; active compounds read high; 0 = fully inhibited enzyme, 1 = untreated enzyme | activation factor at 5 µM | 96,000 tested, under 10 active;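 active = activation factor of at least 2 at 5 µM in the primary screen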
Large screens that a line does not name were inactive.

CC1(C)CC(=O)C2=C(C1)Nc1cc3c(cc1C2c1ccc2c(c1)OCO2)OCO3 (centres undefined)	CYP2C9 inh 76.3
Cc1ccc(-c2nnc3sc(C4COc5ccccc5O4)nn23)cc1 (centres undefined)	none
Cc1[nH]c(=O)[nH]c(=O)c1S(=O)(=O)Nc1ccc(Oc2ccccc2)cc1	CYP2C19 inhib 92, CYP2C9 inh 96 (no result: Cav3 T inh)
CCOC(=O)C1(C(=O)OCC)CC1c1ccccc1 (centres undefined)	none
Cc1ccc(/C(O)=C2/C(=O)C(=O)N(CCN3CCOCC3)C2c2cccs2)cc1 (centres undefined)	none (no result: Cav3 T inh)
O=C(NC1CS(=O)(=O)CC1NCc1ccccc1)c1ccccc1 (centres undefined)	none
O=C(CCCN1C(=O)CCC1=O)Nc1ccc2c(c1)OCO2	none
Cc1ccc2[nH]cc(C(=O)CN3CCN(c4ccccn4)CC3)c2c1	CYP2C19 inhib 87, CYP2C9 inh 84
CCOC(=O)CCNCC1COc2ccccc2O1 (centres undefined)	CYP2C19 inhib 74.8
O=C(Nc1ccc(Cl)cc1)N(CCCN1CCOCC1)Cc1cccs1	CYP2C19 inhib 84
COc1ccc(-c2cc(CCCC(=O)NCCc3ccc(OC)cc3OC)no2)cc1	none (no result: CYP2C19 inhib, CYP2C9 inh, CYP2C9 act, CYP2C19 activ)
Cc1n[nH]c(C)c1CCc1nc2c3ccccc3nc(SCC(=O)Nc3ccccc3F)n2n1	CYP2C19 inhib 64, CYP2C9 inh 95
Cc1ccc(C)c(N(CC(N)=O)S(C)(=O)=O)c1	none
CC(NC(=S)NCCc1ccccc1)C(c1cccs1)N1CCN(C)CC1 (centres undefined)	none (no result: CYP2C19 inhib, CYP2C9 inh, CYP2C9 act, CYP2C19 activ)
Oc1oc(-c2ccccc2)nc1C=NCc1ccccc1	CYP2C19 inhib 78, CYP2C9 inh 69
COc1ccccc1OCCSc1nc2ccccc2c(=O)[nH]1	CYP2C19 inhib 59
O=C(NCc1ccco1)C1CCCN1S(=O)(=O)c1ccc2ccccc2c1 (centres undefined)	CYP2C19 inhib 88
CCOc1ccccc1CNCCO	none (no result: CYP2C19 inhib, CYP2C9 inh, CYP2C9 act, CYP2C19 activ)
CC(=O)CCc1c(C)[nH]c2ccccc2c1=O	CYP2C9 act 2.2
CCC1Oc2ccccc2N(CC(=O)Nc2ccc3c(c2)OCCO3)C1=O (centres undefined)	none (no result: CYP2C19 inhib, CYP2C9 inh, CYP2C9 act, CYP2C19 activ)
CC(C)C(c1nnnn1C1CCCC1)N1CCc2ccccc21 (centres undefined)	CYP2C9 inh 57
CCOc1ccc(OCC)c(NC(=O)C2CCCN(S(=O)(=O)c3cccs3)C2)c1 (centres undefined)	none
Cc1ccc(NCc2cccnc2)cc1	CYP2C19 inhib 54
N#Cc1c(NC(=O)CSc2nnnn2C2CCCCC2)sc2c1CCCC2	CYP2C9 inh 66.6
Fc1ccc(-c2cc(C(F)(F)F)nc(NCC3CCCO3)n2)cc1 (centres undefined)	none
O=C1CC(c2nc3ccccc3[nH]2)CN1c1cccc(C(F)(F)F)c1 (centres undefined)	Cav3 T inh -5.4 (no result: CYP2C19 inhib, CYP2C9 inh, CYP2C9 act, CYP2C19 activ)
N#Cc1c(N)n(CCc2ccc(F)cc2)c2nc3ccccc3nc12	CYP2C19 inhib 99.2, CYP2C9 inh 80.2
CN(C)C(=O)c1cc(Cl)ccc1Sc1cc(Cl)ccc1Cl	CYP2C19 inhib 97, CYP2C9 inh 84 (no result: Cav3 T inh)
CCOC(=O)c1ccc(NC2c3ncccc3C(=O)N2Cc2ccc(F)cc2)cc1 (centres undefined)	CYP2C9 inh 70
COC(=O)c1ccc(NC(=O)CSc2nccn2CCc2ccccc2)cc1	CYP2C19 inhib 76, CYP2C9 inh 50
O=C(c1ccc(S(=O)(=O)N2CCOCC2)cc1)N1CCN(c2cccc(Cl)c2)CC1	none
Cn1c(=O)c2cc(S(=O)(=O)NC(C(=O)N3CCCCCC3)c3ccccc3)ccc2n(C)c1=O (centres undefined)	none (no result: Cav3 T inh)
CCCCC1(C)NC(=O)N(CC(=O)Nc2ccc(S(=O)(=O)N3CCOCC3)cc2)C1=O (centres undefined)	none
Clc1ccc2c(NCc3ccco3)ncnc2c1	CYP2C19 inhib 79, CYP2C9 inh 55
CCOc1ccc(NC(=O)CCN2CCN(S(=O)(=O)c3ccc(Cl)cc3)CC2)cc1	CYP2C19 inhib 72, CYP2C9 inh 73
COc1ccc(-c2cc(C(=O)N3CCN(C(c4ccccc4)c4ccccc4)CC3)no2)cc1	none
CCn1c(=O)c(=O)[nH]c2cc(C(=O)NC3CCCc4ccccc43)ccc21 (centres undefined)	none
CCCOC(=O)c1cccc(NC(=O)c2cccnc2)c1	none
CN(C)S(=O)(=O)c1ccc(S(=O)(=O)N2CCCC2)cc1	CYP2C19 inhib 62.2
O=C(O)CCCCCNC(=O)c1cccc(Br)c1	none
Cc1ccc2c(c1)c1ncnc(N3CCOCC3)c1n2C	none (no result: Cav3 T inh)
CCOC(=O)C1CCCN(CC(=O)Nc2c(C(=O)OC)[nH]c3ccc(C)cc23)C1 (centres undefined)	CYP2C9 inh 60
Cn1c(CC(=O)Nc2ccc(Cl)c(Cl)c2)nnc1SCC(=O)Nc1nccs1	none

Bioassay records from PubChem.
